{"source": "ChEMBL document CHEMBL3988442", "about": "“University of Dundee, Small-Polar-MMV Screening Library” (2021)", "note": "Screen size: about 48,000 compounds; about 13,000 (27%) showed an effect of 50% or more. The list shows a part of the results.", "data": [{"system": "Wolbachia pipientis", "experiment": "Anti-Wolbachia Cell-Based Screen", "assay_type": "functional", "parameters": "scale not given: in the data most compounds retested in dose-response had high values", "settings": "5 µM", "units": {"Percent Effect": "%"}, "values": [{"smiles": "Cc1nc(NC(=O)C(C)N2CCN(c3cnccn3)CC2)sc1C", "note": "(stereo unspecified)", "Percent Effect": 1.711}, {"smiles": "CN(C)CCNc1c(-c2ccccc2)c(=O)c1=O", "Percent Effect": 102.6}, {"smiles": "Nc1ccnc(N2CCC(CCc3ccccc3)(C(=O)O)CC2)n1", "Percent Effect": -1.622}, {"smiles": "CC(NCc1cccc(S(=O)(=O)N(C)C)c1)c1ccccn1", "note": "(stereo unspecified)", "Percent Effect": -1.385}, {"smiles": "O=C(COc1cccnc1)NCc1nncn1C1CCCCC1", "Percent Effect": -1.054}, {"smiles": "COc1c(CNCc2ccc(N3CCOCC3)nc2)c(C)nn1C", "Percent Effect": -5.256}, {"smiles": "Cc1cc(Cn2cc(C(C)Cc3ccc4c(c3)OCO4)nn2)n[nH]1", "note": "(stereo unspecified)", "Percent Effect": 3.819}, {"smiles": "Cc1nc(C)n(CC2CCCN(CCC(=O)NC3CCCC3)C2)n1", "note": "(stereo unspecified)", "Percent Effect": 114.2}, {"smiles": "Cc1nccn1-c1cc(CNC(=O)CCC2CCCO2)ccn1", "note": "(stereo unspecified)", "Percent Effect": 10.65}, {"smiles": "Cc1cccc2[nH]c(C3CCN(C(=O)c4ccc[nH]4)CC3)nc12", "Percent Effect": -3.208}, {"smiles": "O[C@H]1CCN(CC2CCOC2)[C@H]1Cc1ccncc1", "note": "(stereo partly specified)", "Percent Effect": -12.65}, {"smiles": "COc1ccc(Cn2nc(C(N)=O)ccc2=O)c(Cl)c1", "Percent Effect": 8.088}, {"smiles": "CN(C)C(=O)CN1CC[C@H]2CN(C3CCOCC3)C[C@@H]2C1=O.O=C(O)C(F)(F)F", "Percent Effect": -33.67}, {"smiles": "CCCn1nnnc1CN(C)C(C)c1ccc(C)cc1", "note": "(stereo unspecified)", "Percent Effect": 0.6006}, {"smiles": "Cc1cnn(CCNCc2ccccc2C#N)c1", "Percent Effect": -11.13}, {"smiles": "Cc1n[nH]c(C(=O)NCc2ccnc(OCC(F)(F)F)c2)c1Br", "Percent Effect": -11.41}, {"smiles": "CCCNC(=O)CNc1cc(C(=O)NCC(F)(F)F)cc(F)c1C", "Percent Effect": -0.1534}, {"smiles": "CCNC(=O)C1CCN(Cc2ccc(C(=O)Nc3nnc(C)s3)cc2)C1", "note": "(stereo unspecified)", "Percent Effect": 100.1}, {"smiles": "Cn1cc(S(=O)(=O)N2CCC(OCCCc3ccccc3)C2)cn1", "note": "(stereo unspecified)", "Percent Effect": -5.129}, {"smiles": "CCCN1CCCN(C(=O)c2ccc(Oc3cccnc3)cc2)CC1", "Percent Effect": 1.766}, {"smiles": "CCn1ccnc1CN(C)C1CCCN(Cc2ccccc2F)C1", "note": "(stereo unspecified)", "Percent Effect": -12.96}, {"smiles": "CNc1ccc(C)cc1C(=O)N[C@H]1C[C@H]2CN(C)CCN2C1", "Percent Effect": 9.233}, {"smiles": "COCCN(CC(C)C)C(=O)c1cccc(Nc2cnccn2)c1", "Percent Effect": 186.1}, {"smiles": "N#Cc1cccc(CN2CCN(C(=O)C3CCC3)[C@@H]3CS(=O)(=O)C[C@@H]32)c1", "Percent Effect": 2.28}, {"smiles": "CCS(=O)(=O)N1CCN(C(=O)c2ccc(Cn3cc(Br)cn3)cc2)CC1", "Percent Effect": -241.9}, {"smiles": "COC[C@H]1CCCN1c1nccc(-c2cnn(-c3ccccc3C)c2)n1", "Percent Effect": 94.7}, {"smiles": "COc1cccc(N2CCN(Cc3ncc[nH]3)CC2=O)c1", "Percent Effect": -4.353}, {"smiles": "COc1ccc(N2CCOCC3(CCCN(c4cnccn4)C3)C2)cc1", "note": "(stereo unspecified)", "Percent Effect": -9.239}, {"smiles": "CN(c1ccncn1)C1CC2(CCN(C(=O)c3ccsc3)C2)C1", "note": "(stereo unspecified)", "Percent Effect": 9.271}, {"smiles": "COCCNC(=O)C1CN(Cc2csc(C)n2)Cc2ccnn2C1.O=C(O)C(F)(F)F", "note": "(stereo unspecified)", "Percent Effect": 0}, {"smiles": "Cc1cccc(CN2CCC(c3nnsc3S(C)(=O)=O)CC2)c1", "Percent Effect": 168.1}, {"smiles": "Cc1cccc(N2CCC(N3CCCC4(CNC(=O)O4)C3)CC2)c1C", "note": "(stereo unspecified)", "Percent Effect": -4.7}, {"smiles": "COc1c(Br)cccc1CCNC(=O)c1ccon1", "Percent Effect": -9.617}, {"smiles": "CCSc1ccccc1C(=O)NCCn1nc(-n2cncn2)ccc1=O", "Percent Effect": 112}, {"smiles": "COc1ccc(CN(C)[C@@H]2CN(C(=O)c3cccs3)C[C@H]2O)cc1", "Percent Effect": -2.392}, {"smiles": "Cc1n[nH]c(C2CN(Cc3csc(C4CCCC4)n3)CCO2)n1", "note": "(stereo unspecified)", "Percent Effect": 6.822}, {"smiles": "COCCN(C)C[C@@H]1CN(C(=O)c2c(F)ccc(OC)c2F)C[C@@H]1CO", "Percent Effect": -13.51}, {"smiles": "O=C(NCCc1ccccn1)NC1CCN(c2ncccn2)CC1", "Percent Effect": 4.674}, {"smiles": "NC(=O)c1ccc(C(=O)N2CCCCC2Cn2cccn2)s1", "note": "(stereo unspecified)", "Percent Effect": 92.92}, {"smiles": "CS(=O)(=O)c1nccn1CCOc1ccccc1F", "Percent Effect": 21.64}, {"smiles": "CNc1nc(C(=O)N2CCC3(CCCN(CC4CC4)C3=O)C2)cs1", "note": "(stereo unspecified)", "Percent Effect": -46.01}, {"smiles": "O=C(O)c1cc(S(=O)(=O)Nc2cccc(F)c2F)cc2c1OCCO2", "Percent Effect": 134.3}, {"smiles": "Cc1nc(C)n(CCCn2ccnc2-c2cc3n(n2)CCCNC3)n1", "Percent Effect": 0.4256}, {"smiles": "O=C(O)c1csc(S(=O)(=O)N2CCCc3cc(OC(F)F)ccc32)c1", "Percent Effect": -5.134}, {"smiles": "CCCc1nc(C)c(C(=O)NCC2CCN(C3CC3)C2)s1", "note": "(stereo unspecified)", "Percent Effect": 9.564}, {"smiles": "O=C(O)C(F)(F)F.O=C1COC2(CCN(c3cccc(F)c3)CC2)CN1Cc1ccccn1", "Percent Effect": -8.645}, {"smiles": "COc1ccc(CN(CC2CCCO2)C(=O)CN2CCOC2=O)cc1", "note": "(stereo unspecified)", "Percent Effect": 10.27}, {"smiles": "O=C(NC1CC1)C1(Cc2cc(-c3ccc(F)cc3F)no2)CCOCC1", "Percent Effect": 116.7}, {"smiles": "c1ncn(CC2CCCN2Cc2cn3ccsc3n2)n1", "note": "(stereo unspecified)", "Percent Effect": -12.38}, {"smiles": "CC(C)C1CN(C(=O)c2cc(F)cc3[nH]cnc23)CCS1", "note": "(stereo unspecified)", "Percent Effect": 102.4}, {"smiles": "O=c1[nH]nc(SCC2CCCO2)n1C1CC1", "note": "(stereo unspecified)", "Percent Effect": -2.947}, {"smiles": "N#Cc1cccc(CN2C[C@@H](F)[C@@H](OCc3nc4cnccc4[nH]3)C2)c1", "Percent Effect": -8.923}, {"smiles": "O=C1CC(c2cccs2)Cc2[nH]c(=O)c(C(=O)NC3CCCC3)cc21", "note": "(stereo unspecified)", "Percent Effect": 7.726}, {"smiles": "CN(Cc1ccsc1)Cc1nc(-c2cnccn2)no1", "Percent Effect": -7.726}, {"smiles": "CCS(=O)(=O)c1ccccc1C(=O)NCc1ccnc(N(C)C)c1", "Percent Effect": -0.6479}, {"smiles": "CN(Cc1ccc(F)cc1)C(=O)CN1CCCC(Cn2cncn2)C1", "note": "(stereo unspecified)", "Percent Effect": -5.404}, {"smiles": "CN(C)C(=O)NCc1nnn2c1CN(CC1CCOCC1)CCC2.O=C(O)C(F)(F)F", "Percent Effect": 4.127}, {"smiles": "Cl.Fc1ccc(Cc2cnc(C3CCCN3)cn2)cc1", "note": "(stereo unspecified)", "Percent Effect": 101.6}, {"smiles": "N#Cc1ccccc1NC(=O)c1ccc2c(c1)OCO2", "Percent Effect": 136.5}, {"smiles": "Cc1ccc(C(=O)N2CCOc3nc(C)ccc32)c(F)c1", "Percent Effect": -2.508}, {"smiles": "CCC(=O)N1CCC2(COCc3cnc(NCc4ccco4)nc32)C1", "note": "(stereo unspecified)", "Percent Effect": 102.3}, {"smiles": "COc1ccc([C@@H]2CN(c3cc(OC)nc(N)n3)C[C@H]2N(C)C)cc1", "Percent Effect": -18.13}, {"smiles": "CN(Cc1cnn(C)c1)C(=O)NC1CCN(Cc2ccccn2)CC1", "Percent Effect": -4.519}, {"smiles": "CC(C)c1noc(CCC(=O)NC(C)c2nnc3n2CCCCC3)n1", "note": "(stereo unspecified)", "Percent Effect": -3.569}, {"smiles": "CC(C)(C)N1CCN(C(=O)Nc2cc(C(F)(F)F)c[nH]c2=O)CC1", "Percent Effect": 82.7}, {"smiles": "CNc1ncccc1CN1CCCCC1c1cc(C)n2ccnc2n1", "note": "(stereo unspecified)", "Percent Effect": 94}, {"smiles": "Cc1cnn(CC2CCCN2C(=O)c2cccc(S(C)(=O)=O)c2)c1", "note": "(stereo unspecified)", "Percent Effect": 115.2}, {"smiles": "Cc1nccn1-c1ccc(=O)n(CCNC(=O)c2cccs2)n1", "Percent Effect": 125.6}, {"smiles": "CCNc1cc2c(nn1)CCN(C(=O)c1ccoc1)C2", "Percent Effect": 77.15}, {"smiles": "O=C(CCCn1cncn1)NC1(c2cccc(Br)c2)CC1", "Percent Effect": -89.93}, {"smiles": "Cc1ccc(CNC(=O)C2CCN(C(=O)C(C)C)CC2)n1C", "Percent Effect": -14.75}, {"smiles": "CCc1ccc(CN2CCC3(CCCN(C(=O)c4cnccn4)C3)C2)o1.O=C(O)C(F)(F)F", "note": "(stereo unspecified)", "Percent Effect": 23.64}, {"smiles": "CC1CCc2nc(O)c(C(=O)NCCc3cccs3)cc2C1", "note": "(stereo unspecified)", "Percent Effect": -7.543}, {"smiles": "CCS(=O)(=O)N1C[C@@H](OCc2cccnc2)[C@H]2OCCC[C@H]21.O=C(O)C(F)(F)F", "Percent Effect": -26.44}, {"smiles": "Cc1cc(CNc2cc(Cl)ccc2Cl)no1", "Percent Effect": -3.438}, {"smiles": "COc1ccc(NC(=O)N2CCCC2c2ccncc2)cn1", "note": "(stereo unspecified)", "Percent Effect": -8.379}, {"smiles": "CCc1noc(CN2CCCN(Cc3cccs3)CC2)n1", "Percent Effect": 74.2}, {"smiles": "Cc1cnnn1Cc1nnn2c1CN(Cc1cccs1)CCC2.O=C(O)C(F)(F)F", "Percent Effect": -1.131}, {"smiles": "Cc1ccc(-c2nc(CN3CCn4c(nnc4C4CC4)C3)no2)cc1", "Percent Effect": -10.52}, {"smiles": "Cc1cccc(CN2CC3(CCN(C4CCOC4)CC3)OCC2=O)n1.O=C(O)C(F)(F)F.O=C(O)C(F)(F)F", "note": "(stereo unspecified)", "Percent Effect": 100.8}, {"smiles": "CCS(=O)(=O)NC[C@]12COC[C@H]1CN(CCc1ccccc1)C2.O=C(O)C(F)(F)F", "Percent Effect": -14.92}, {"smiles": "O=C(O)C(F)(F)F.O=C(O)C(F)(F)F.c1cc2nc(C3CCN(CC4CC4)CC3)nn2cc1N1CCCC1", "Percent Effect": -8.773}, {"smiles": "Cc1csc2c(=O)n(CCN3CCNCC3)cnc12", "Percent Effect": -1.772}, {"smiles": "Nc1cc2c(nn1)CCN(C(=O)c1cccnc1Oc1ccccc1)C2", "Percent Effect": -19.15}, {"smiles": "CN(c1c(F)cccc1F)S(=O)(=O)c1cc2c(c(C(=O)O)c1)OCCO2", "Percent Effect": 7.763}, {"smiles": "CC(=O)c1cc2ncc(C(=O)NC3CCCCC3)cc2[nH]1", "Percent Effect": 114.6}, {"smiles": "CCN1CC2(CC1=O)CN(Cc1cnn(C)c1)CCN(C(=O)C(C)C)C2.O=C(O)C(F)(F)F", "note": "(stereo unspecified)", "Percent Effect": -2.77}, {"smiles": "Cc1cnn(CCC(=O)N2CCC3(CCC(=O)N(CC4CC4)C3)CC2)c1", "Percent Effect": 86.63}, {"smiles": "CC(C)NC(=O)C1CN(C(=O)c2ccc(F)cc2)CC12CCOCC2", "note": "(stereo unspecified)", "Percent Effect": 19.27}, {"smiles": "CNC(=O)[C@@H](c1ccccc1F)N1CCC[C@H]1C(=O)NC1CC1.Cl", "Percent Effect": 0.6767}, {"smiles": "CN(C)[C@@H]1CO[C@H](CNC(=O)c2cccs2)[C@H]1O", "Percent Effect": 5.998}, {"smiles": "OCCN1CCCCC1c1cc[nH]n1", "note": "(stereo unspecified)", "Percent Effect": 167}, {"smiles": "c1cnnc(N2CCCC2CNCc2nc(C3CC3)no2)c1", "note": "(stereo unspecified)", "Percent Effect": 6.175}, {"smiles": "CCN(c1ccc(C(=O)Nc2c(C)nn(C(C)C)c2C)cc1)C(C)C", "Percent Effect": -6.116}, {"smiles": "CN(C)CCOCC1CN(C(=O)c2ccccn2)Cc2ccnn2C1", "note": "(stereo unspecified)", "Percent Effect": -6.376}, {"smiles": "Cc1cc2c(=O)n(CCOCCO)cnc2s1", "Percent Effect": -13.8}]}]}
